Measured values as given in PubChem BioAssay.
Unmarked numbers belong to inactive results.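 How the source made its calls, unless noted: active means viability loss from added drug above about 55%, and viability with drug at most 40%, in both replicates (limit read from the data, passing the limit was not always enough); inconclusive means both conditions met in only one replicate; inactive means neither replicate meets both conditions.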

Assay: growth inhibitors of H69AR lung tumor, primary screen, human, duplicate replicates (AID 580;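 active means viability at or under a set limit in both replicates, limit being median viability minus 3 SD, cut at about 48% in these data, passing the limit was not always enough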;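 further: 100% = mean luminescence of untreated wells and 0% = no signal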)
Settings: H69AR lung tumor cells viability, ATP luminescence, 72 h; at 10 µM; active compounds read low

Row | SMILES | viability
1 | Cc1cccc(N2CCN(S(=O)(=O)c3ccc4c(c3)CCC(=O)N4)CC2C)c1 (stereo unspecified) | 73.6%
2 | c1cnn(-c2cc(N3CCOCC3)ncn2)c1 | 93%
3 | Cc1cccc(NC(=O)COc2ccc(Br)cc2)n1 | 99.4%
4 | CCOC(=O)c1ccc(-c2c(C(=O)OCC)oc3cc(O)c(CC)cc3c2=O)o1 | 83.3%
5 | CC(C)NC(=O)CSCc1ccccc1Cl | 94.8%
6 | O=C(CSc1n[nH]c(-c2cccs2)n1)N1CCN(S(=O)(=O)c2ccccc2)CC1 | 102%
7 | O=S(=O)(c1ccc2ccccc2c1)N1CCCCC1 | 80.8%
8 | C=CCn1c(CC#N)nnc1N1CCOCC1 | 109%
9 | COc1ccc(OC)c(C2=NOC(C(=O)Nc3cccnc3)C2)c1 (stereo unspecified) | 88.9%

Assay: reversal of MRP1-mediated doxorubicin resistance, pilot screen, H69AR cells, doxorubicin co-treatment (AID 601)
Settings: H69AR cells + 2 uM doxorubicin, CellTiter-Glo, 72 h; at 10 µM; active compounds read high

Row | SMILES | differential viability (reversal)
10 | CCn1c(SCC(=O)Nc2nnc(C)s2)nnc1-c1ccncc1 | 4.15%
11 | O=C1CN(Cc2ccccc2)C(=NCc2ccco2)S1 | 4.9%
12 | COc1ccc(NC(=O)c2cc(C(C)C)on2)c(OC)c1 | -2.67%
13 | COc1ccc(N2CCN(CCCNC(=O)C3(S(=O)(=O)c4ccc(Cl)cc4)CC3)CC2)cc1 | -13.1%
14 | O=c1oc2ccccc2c2c1ncn2-c1ccccc1 | -8.58%
15 | O=C(Cn1ncc2ccccc21)N1CCN(c2cccc(C(F)(F)F)c2)CC1 | -6.95%
16 | O=C(NCc1ccccn1)c1cccs1 | 11.9%
17 | O=C(NC1CCCC1)C1CC1c1ccccc1 (stereo unspecified) | -2.33%
18 | CCNc1nc(N2CCOCC2)nc(N(c2ccccc2)c2ccccc2)n1 | 4.78%
19 | Cc1ccc(S(=O)(=O)N(C)Cc2cc3ccccc3[nH]c2=O)cc1 | 3.6%
20 | COc1ccc(S(=O)(=O)N2CCN(CC(=O)Nc3ccc(C)c(F)c3)CC2)cc1 | -25.9%
21 | CC(C)(C)C(=O)/C=C(\N)c1ccccn1 | 2.67%
22 | O=c1c2cc(N3CCOCC3)ccc2[nH]c(=S)n1CCCN1CCCCC1 | 4.74%
23 | O=C(CC1CCS(=O)(=O)C1)Nc1ccc[nH]c1=O (stereo unspecified) | 14.1%
24 | CCC(=O)c1ccc(OC(=O)c2ccc(Br)o2)cc1 | 8.45%
25 | CC1CCN(CCn2c(=S)[nH]c3ncccc3c2=O)CC1 | 9.6%
26 | CC(C)CC(=O)CN1C(=O)C2(OCCO2)c2ccccc21 | -6.21%
27 | CS(=O)(=O)c1ccc2nc(NC(=O)CCC(=O)c3cccs3)sc2c1 | -4.38%
28 | O=S(=O)(NCc1cn2ccsc2n1)c1ccc2c(c1)OCCO2 | 9.79%

Row | SMILES | differential viability (reversal)
29 | CC1(CC(=O)O)C(=O)N=C2C=CC=CN21 (stereo unspecified) | 5.18%
30 | CCN(CC)S(=O)(=O)c1cccc(-c2nnc(SCC(N)=O)n2CCc2ccccc2)c1 | -9.28%
31 | CC1(C)Cc2noc(N)c2C(C)(C)N1O | 14.8%
32 | CCOc1ccc(Cc2nn[nH]n2)cc1 | 5.14%
33 | CC(C)NC(=O)CSc1nnc(-c2ccc(C(C)(C)C)cc2)n1C | 11.6%
34 | C=CCC(NCc1ccco1)c1ccc(OC)cc1OC (stereo unspecified) | 7.67%
35 | CCN(c1cccc(C(F)(F)F)c1)S(=O)(=O)c1ccc2c(c1)CCN2C(=O)C1CC1 | -0.405%
36 | COc1ccc(OC)c(S(=O)(=O)N2CCC(C(=O)NCC3CCCO3)CC2)c1 (stereo unspecified) | 8.66%
37 | Cn1c(COc2ccc(Cl)cc2)nnc1SCC(=O)NC1CCCCC1 | 9.25%
38 | CCN(c1c(C)n(C)n(-c2ccccc2)c1=O)S(C)(=O)=O | 6.92%
39 | CCc1nc(N)c(C#N)c(-c2ccc(OC)c(OC)c2)c1C | 9.15%
40 | CSCCC(NC(=O)c1occc1C)C(=O)O (stereo unspecified) | 12.8%
41 | Cc1cccc(N2CCN(S(=O)(=O)c3ccc4c(c3)CCC(=O)N4)CC2C)c1 (stereo unspecified) | -10.3%
42 | c1cnn(-c2cc(N3CCOCC3)ncn2)c1 | 7.52%
43 | Cc1cccc(NC(=O)COc2ccc(Br)cc2)n1 | 6.92%
44 | CCOC(=O)c1ccc(-c2c(C(=O)OCC)oc3cc(O)c(CC)cc3c2=O)o1 | -19.3%
45 | CC(C)NC(=O)CSCc1ccccc1Cl | 18%
46 | O=C(CSc1n[nH]c(-c2cccs2)n1)N1CCN(S(=O)(=O)c2ccccc2)CC1 | -3.67%
